About 3,600 (1.2%) of roughly 310,000 compounds were called active.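 The calls were made as follows: active = ratio plate-corrected score three or more library SD toward inhibition, starting fluorescence score within five deviations; inactive = the rest.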 The sample as a whole holds a higher share of actives than the screen did.

This assay deals with Anoctamin-1 (Mus musculus) (UniProt Q8BHY3). Briefly: blockers of mouse ANO1 Ca-activated Cl channel – cell-based, HTS, primary screen (AID 588511).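 As to normalized B-score (activity score, 25-100; higher = stronger inhibition): score derived from kinetic fluorescence span divided by baseline fluorescence per well.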 As to conditions: HEK293 TMEM16A/YFP iodide influx fluorescence, ionomycin; at 10 µM.
Sequence of Anoctamin-1 (Mus musculus) (Q8BHY3 whole entry, looked up): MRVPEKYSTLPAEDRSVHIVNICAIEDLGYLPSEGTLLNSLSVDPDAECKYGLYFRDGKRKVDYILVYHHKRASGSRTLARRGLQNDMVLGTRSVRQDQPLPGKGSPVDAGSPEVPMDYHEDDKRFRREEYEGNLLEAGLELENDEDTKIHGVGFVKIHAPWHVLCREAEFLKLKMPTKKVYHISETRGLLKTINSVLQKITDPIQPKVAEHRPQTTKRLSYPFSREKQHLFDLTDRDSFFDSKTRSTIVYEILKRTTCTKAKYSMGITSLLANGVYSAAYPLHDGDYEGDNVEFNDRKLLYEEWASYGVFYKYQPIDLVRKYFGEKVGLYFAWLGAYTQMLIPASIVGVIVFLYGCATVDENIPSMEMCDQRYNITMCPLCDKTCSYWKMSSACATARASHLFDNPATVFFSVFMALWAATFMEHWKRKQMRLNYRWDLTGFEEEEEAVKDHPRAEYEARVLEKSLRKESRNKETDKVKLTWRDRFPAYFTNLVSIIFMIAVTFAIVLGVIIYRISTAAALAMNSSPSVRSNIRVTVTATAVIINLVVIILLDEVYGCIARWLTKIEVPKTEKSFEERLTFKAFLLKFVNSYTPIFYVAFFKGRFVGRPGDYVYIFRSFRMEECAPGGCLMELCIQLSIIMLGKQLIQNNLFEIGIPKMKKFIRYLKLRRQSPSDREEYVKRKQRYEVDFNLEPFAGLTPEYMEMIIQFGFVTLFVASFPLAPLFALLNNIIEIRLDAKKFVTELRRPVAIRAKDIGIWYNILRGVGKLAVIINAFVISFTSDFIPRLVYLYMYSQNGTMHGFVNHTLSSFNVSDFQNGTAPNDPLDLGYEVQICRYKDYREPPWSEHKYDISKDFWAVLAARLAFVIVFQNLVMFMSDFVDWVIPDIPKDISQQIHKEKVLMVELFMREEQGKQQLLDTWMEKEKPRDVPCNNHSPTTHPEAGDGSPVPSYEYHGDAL
Regarding `CCc1nc(C)ccc1OCC(=O)N(CC)CC`, the normalized B-score (activity score, 25-100; higher = stronger inhibition) entry was “inactive”. For `Cc1onc(-c2ccccc2)c1C(=O)NNC(=S)NC(=O)c1ccc(F)cc1`, the normalized B-score (activity score, 25-100; higher = stronger inhibition) result was “inactive”.

As for `COc1cc(NC(=O)c2ccc(-c3csc(C)n3)cc2)c(OC)cc1Cl`, the normalized B-score (activity score, 25-100; higher = stronger inhibition) entry was “inactive”.

Turning to `Cc1cc(C)c(S(=O)(=O)c2ccc(F)cc2C)c(=O)[nH]1`, the normalized B-score (activity score, 25-100; higher = stronger inhibition) entry is “inactive”. Under `Cc1nnc(SCCCCSc2nnc(C)c(=O)[nH]2)[nH]c1=O` stands “inactive”; under `CCCCOc1ccc(-c2ncc(C(=O)OCC)c(N)n2)cc1`, “inactive”. With `CCC(C(=O)NCc1cccnc1)n1nc(C)c2sc3ccccc3c2c1=O` (centres undefined), the normalized B-score (activity score, 25-100; higher = stronger inhibition) entry was “inactive”. Under `Cc1cccc(C)c1NC(=O)c1ccc(CN2CCc3ccccc3C2)cc1` stands “inactive”; under `O=[N+]([O-])c1cc(Cl)cc(/C=N/NC(=S)Nc2cc(S(=O)(=O)N3CCOCC3)ccc2Cl)c1O`, 100 (active). Under `COC(=O)c1ccc(CSc2ccccc2C)o1` stands “inactive”; under `Cc1ccc(C2(C(F)(F)F)N=C3Sc4cc(C)cc(C)c4N3C(=O)N2)cc1` (centres undefined), “inactive”; under `CCCc1ccc(OCC(=O)NNC(=S)NC(=O)c2ccco2)cc1`, “inactive”. Under `COc1ccc(C(=O)CCc2ccccc2O)c(OC)c1` stands “inactive”; under `N=c1oc2ccccc2cc1C(=O)NCc1ccccc1`, “inactive”; under `CC1Cc2ccccc2N1C(=O)CSc1nnc(C2CC2)n1C` (centres undefined), “inactive”. For `CCCCn1c(N)c(N(CC(C)C)C(=O)CN(C)S(=O)(=O)c2ccc(F)cc2)c(=O)[nH]c1=O`, the normalized B-score (activity score, 25-100; higher = stronger inhibition) result is “inactive”. Under `C=CCSc1nsc(NC(=O)Nc2cccc(C(C)=O)c2)n1` stands 100 (active). For the compound `O=C(/C=C/c1ccco1)NC(=S)N1CCCCC1`, the normalized B-score (activity score, 25-100; higher = stronger inhibition) entry is “inactive”. With `CC1(C)O[C@@H]2CC3C4C[C@H](F)C5=CC(=O)C=CC5(C)C4C(O)CC3(C)[C@]2(C(=O)CO)O1` (some centres undefined), the normalized B-score (activity score, 25-100; higher = stronger inhibition) result is “inactive”. For `COc1ccccc1NC(=O)CCCc1c[nH]c2ccccc12`, the normalized B-score (activity score, 25-100; higher = stronger inhibition) entry is “inactive”.

With `Cc1ccc(S(=O)(=O)N2[C@@H](c3ccccc3F)C(C(=O)O)=CC[C@H]2c2ccc(Cl)cc2)cc1`, the normalized B-score (activity score, 25-100; higher = stronger inhibition) entry is “inactive”.

Consider `O=S(=O)(NC1CC2CCC1C2)c1ccc(Cl)cc1` (centres undefined), for which the normalized B-score (activity score, 25-100; higher = stronger inhibition) entry was “inactive”. Under `Cc1cc2cc3c(cc2nc1SCC(=O)Nc1c(C)cccc1C)CCC3` stands “inactive”; under `CCC(C)NCCOCCOc1ccc(Br)cc1C` (centres undefined), “inactive”; under `N#Cc1nc(N)nc(N(c2ccccc2)c2ccccc2)n1`, 100 (active). Under `COc1ccc(N2CCN(C(=O)CNC(=O)c3ccc(Br)o3)CC2)cc1` stands “inactive”; under `COc1ccc(C(C#N)N2N=C(C)CC2(C)C)cc1` (centres undefined), “inactive”. For the compound `Cc1oc(-c2ccccc2F)nc1CS(=O)CC(=O)NCCN1CCCCC1C` (centres undefined), the normalized B-score (activity score, 25-100; higher = stronger inhibition) entry is “inactive”. For `CC1CCN(Cc2nc3c(c(=O)n(C)c(=O)n3C)n2CCc2ccccc2)CC1`, the normalized B-score (activity score, 25-100; higher = stronger inhibition) entry was “inactive”. Under `CCOn1c(=O)c(=O)n(O)c2ccccc21` stands “inactive”.

As to `Cc1ccccc1CSc1nnc(CCCCCNC(=O)OC(C)(C)C)o1`, the normalized B-score (activity score, 25-100; higher = stronger inhibition) was 100 (active). Turning to `CC(=O)c1c(C)[nH]c(C(=O)COC(=O)CCOc2ccc(C)cc2)c1C`, the normalized B-score (activity score, 25-100; higher = stronger inhibition) result was “inactive”. Under `COc1ccc(OC)c(C2C3=C(N=c4s/c(=C\c5cccc(O)c5)c(=O)n42)c2ccccc2CC3)c1` (centres undefined) stands “inactive”; under `COc1cccc(CNC(=O)c2cccnc2Sc2ccc(Cl)cc2)c1`, “inactive”; under `COC(=O)C1=C(C)NC2=C(C(=O)c3ccccc32)C1c1ccc(-c2ccc(C(=O)O)cc2)o1` (centres undefined), 25 (active). With `C#CCOCCOCCOCCNc1nc(N2CCN(C(=O)CCCCCCCCCCNC(=O)[C@H]([C@@H](C)CC)n3cc(CCCCN=C(N)N)nn3)CC2)nc(N2CCN(C(=O)CCCCCCCCCCNC(=O)[C@H](CO)n3cc(CCCSC)nn3)CC2)n1`, the normalized B-score (activity score, 25-100; higher = stronger inhibition) entry is “inactive”.

Consider `O=C(COC(=O)c1ncc(Cl)c(Cl)c1Cl)NNC(=O)c1ccccc1`, for which the normalized B-score (activity score, 25-100; higher = stronger inhibition) result is “inactive”. Under `O=C(NCCCN1CCCC1=O)C(=O)NCC1OCCN1S(=O)(=O)c1ccc(Br)cc1` (centres undefined) stands “inactive”; under `Cc1ccc(NC(=O)C2CC(=O)N(c3ccc4c(c3)OCCO4)C2)cc1S(=O)(=O)N1CCCCCC1` (centres undefined), 25 (active).

Regarding `CC1(C)CCc2nc(SCc3ccccc3)c(C#N)cc2C1`, the normalized B-score (activity score, 25-100; higher = stronger inhibition) entry is “inactive”. Under `CC(=O)N(c1ccc2oc(=O)sc2c1)S(=O)(=O)c1ccc(C)cc1` stands “inactive”; under `O=C(Nc1ncc([N+](=O)[O-])s1)C1COc2ccccc2O1` (centres undefined), 25 (active); under `CCc1cc2c(NC3CCCC3)ncnc2s1`, “inactive”. Regarding `CCOC(=O)C1CCN(S(=O)(=O)c2c(C)noc2C)CC1`, the normalized B-score (activity score, 25-100; higher = stronger inhibition) entry was “inactive”. Consider `CC(=O)NCCC(=O)Nc1nc(-c2ccc3c(c2)OCCO3)cs1`, for which the normalized B-score (activity score, 25-100; higher = stronger inhibition) result was “inactive”. Under `COc1ccc(-c2nc(CCNC(=O)c3ccc(Br)o3)cs2)cc1` stands 100 (active).

In the case of `COc1cc(SC#N)ccc1N=Cc1c(C)[nH]n(-c2ccc(C)cc2)c1=O`, the normalized B-score (activity score, 25-100; higher = stronger inhibition) entry was “inactive”. Under `Cc1cc(C)c(-c2c(O)c3ccccc3n(C)c2=O)c(C)c1` stands “inactive”; under `O=C(CCS(=O)(=O)c1ccc2c(c1)NC(=O)CS2)NCc1ccccc1Cl`, “inactive”. Under `COc1ccc(-c2csc(NC(=O)COC(=O)Cc3ccc(Cl)cc3Cl)n2)cc1` stands “inactive”; under `CC(C)(C)c1ccc(CCC2OCC(CN3CCOCC3)O2)cc1` (centres undefined), “inactive”; under `Cc1cnc(NC(=O)c2ccccn2)s1`, “inactive”. Under `CCn1nccc1C(=O)Nc1ccc(S(=O)(=O)NC23CC4CC(CC(C4)C2)C3)cc1` stands 25 (active). In the case of `CC(=O)c1cccc(OCc2cc(C(=O)NC(C)Cc3cccnc3)no2)c1` (centres undefined), the normalized B-score (activity score, 25-100; higher = stronger inhibition) entry was “inactive”.

The values above are taken from PubChem BioAssay AID588511 (Johns Hopkins Ion Channel Center, 2011).
